Rows were chosen to be rich in hits. Some 0.93% of all compounds tested hit in one or more screens of this group.
CDC25B CDK2 inh – primary biochemical HTRF screen for blockers of M-phase inducer phosphatase 2 binding to CDK2/cyclin A; P30305+P24941; HTRF CDC25B-CDK2/CyclinA binding, anti-His/anti-Flag; active compounds read high; 94,000 compounds, 0.72% hits; z-score (no concentration beside the values); in the data active means z-score above about 3.2
TAR Tat displ – TAR RNA-Tat peptide displacers, HIV-1, primary screen, biochemical, FRET, FAM/TAMRA-labeled Tat; HIV-1 TAR RNA, Tat peptide displacement FRET; active compounds read high; z-score (concentration not given with the values); AID 1259389, 2018; 100,000 compounds, 0.6% hits; active means z-score of 3 or more in at least 2 runs
Numbers without * were called inactive; . = no result given.

SMILES	CDC25B CDK2 inh	TAR Tat displ
CCCCOc1ccc(C2SCC(=O)Nc3c2c(=O)[nH]n3C(C)CCC)cc1 (stereo unspecified)	-1.25	2.44
Cc1nn(-c2nc3ccccc3s2)c2c1C(c1ccc(O)c(O)c1)SCC(=O)N2 (stereo unspecified)	-1.95	6.47*
COc1cc2c(cc1OC)-c1c(OC)c(OC)cc3c1C(C2)N(C)CC3 (stereo unspecified)	-6.7	6.26*
Cc1[nH]nc2c1C(c1ccc(Br)cc1)SCC(=O)N2 (stereo unspecified)	-1.11	1.4
c1coc(CNCCc2c[nH]c3ccccc23)c1	13.5*	-0.14
C#CC1(O)CC(C)NC2CCCCC21 (stereo unspecified)	-1.23	.
Fc1ccc(CNCCc2c[nH]c3ccccc23)cc1F	15.8*	-0.12
COc1cccc(-n2c(=O)[nH]c3cc(OC)c(OC)cc3c2=O)c1	-2.42	-2.03
CN1CCN(c2nnc(N)s2)CC1	.	3.19
Cc1o[nH]c(=O)c1CC(N)C(=O)O (stereo unspecified)	-1.08	.
Cc1ccccc1C1SCC(=O)Nc2c1c(C)nn2-c1ccccc1C (stereo unspecified)	-1.06	-0.32
Cc1ccc(C2SCC(=O)Nc3n[nH]c(C)c32)c(C)c1 (stereo unspecified)	-1.18	-0.38
COc1ccc(CCNC2(C#N)CCCCC2)cc1OC	-0.88	.
c1ccc2cc(CNCCc3c[nH]c4ccccc34)ccc2c1	-1.45	.
COc1ccc(CC2NCCc3cc(OC)c(OC)cc32)cc1OC (stereo unspecified)	-0.3	37.4*
CN(C)[C@@H]1C(=O)C(C(N)=O)=C(O)[C@@]2(O)C(=O)C3=C(O)c4c(O)cccc4[C@@](C)(O)[C@H]3[C@H](O)[C@@H]12	.	22.4*
CCOc1cc(C2SCC(=O)Nc3c2c(C)nn3-c2nc3ccccc3s2)ccc1O (stereo unspecified)	-1.08	0.69
CN([N+](=O)[O-])S(=O)(=O)N(C)[N+](=O)[O-]	-2.73	.
CN(C)[C@@H]1C(=O)C(C(N)=O)=C(O)[C@@]2(O)C(=O)C3=C(O)c4c(O)ccc(Cl)c4[C@@](C)(O)[C@H]3C[C@@H]12	.	12.5*
Cc1ccc(-n2nc(C)c3c2NC(=O)CSC3c2ccc(O)cc2)cc1 (stereo unspecified)	-1.84	-0.08
NCCc1cc(O)c(O)cc1O	.	28.9*
CC(=O)N1N=C(c2cncc(Br)c2)OC1c1ccc(F)cc1 (stereo unspecified)	.	2.35
COc1cc2c3c(c1O)-c1c(cccc1OC)CC3N(C)CC2 (stereo unspecified)	-0.03	-10.8
NCCc1c[nH]c2ccccc12	-0.02	0.19
C=CCOC(=O)C1=C(C)OC(N)=C(C#N)C12C(=O)N(CC(N)=O)c1ccccc12 (stereo unspecified)	-1.55	.
NC(Cc1cc(O)c(O)cc1O)C(=O)O (stereo unspecified)	20.2*	.
Fc1ccccc1CNCCc1c[nH]c2ccccc12	2.32	0.3
